The source of these data is PubChem BioAssay (NCI).

The nature of assay [1]: NCI Yeast Anticancer Drug Screen. Data for the rad50 strain (AID 155).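 Also: 0% = growth of vehicle-only cultures of the same strain.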 As to conditions: S. cerevisiae rad50 strain growth inhibition, stronger effect = higher value. The essentials: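 Inhibition values express reduced yeast growth in compound-treated cultures relative to vehicle-treated controls.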
The nature of assay [2]: NCI Yeast Anticancer Drug Screen. Data for the mec2-1 strain (AID 157). The settings on record: S. cerevisiae mec2-1 strain, stronger effect = higher value. The essentials:
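Readout is yeast growth inhibition, normalised to vehicle-treated controls, in the mec2-1 strain exposed to compound.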

Assay [3] is described as follows: NCI Yeast Anticancer Drug Screen. Data for the sgs1 mgt1 strain (AID 161).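 Also: 0% = growth of cultures given vehicle only.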 The settings on record: S. cerevisiae sgs1 mgt1 strain, stronger effect = higher value. The essentials:
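Growth of a repair-deficient yeast mutant was monitored after compound treatment and expressed as inhibition relative to vehicle-treated cultures.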

A short description of assay [4]: NCI Yeast Anticancer Drug Screen. Data for the cln2 rad14 strain (AID 165).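 Also: 0% = growth equal to vehicle treated cultures.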 The settings on record: S. cerevisiae cln2 rad14 strain, stronger effect = higher value. In outline:
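Relative to vehicle controls, growth inhibition of compound-treated cln2 rad14 yeast was recorded.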

A short description of assay [5]: NCI Yeast Anticancer Drug Screen. Data for the bub3 strain (AID 167). The settings on record: S. cerevisiae bub3 mutant strain, stronger effect = higher value. The essentials:
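Steps: expose the mutant yeast strain to compound; grow alongside vehicle-treated cultures; measure growth; express inhibition against the vehicle cultures.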

Assay [6] is described as follows: NCI Yeast Anticancer Drug Screen. Data for the mlh1 rad18 strain (AID 175). As to conditions: S. cerevisiae mlh1 rad18 strain growth inhibition, stronger effect = higher value. In outline:
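Test agents were incubated with a yeast strain of defined genotype (DNA damage repair defect). Inhibition of growth was derived by comparison with vehicle-exposed cultures.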

The mark [7] stands for this setting: at 5.0 µM (retest, dose inferred, filed as 0.5).
[8] abbreviates: at 50.0 µM (retest, dose inferred, filed as 5.0).

SMILES strings stand for the structures. Several values for one entry are separate records, joined by “and”; a condition that tells them apart may be missing. Identical values can stand only once. About 79,000 compounds went through this panel and 15% of them were active in at least one assay; those are over-represented in the sample as a whole. Where a structure was tested more than once in an assay, its records may differ in their call. Activity calls are given as the source filed them. Rule as the data show it: active = growth inhibition above about 70%; inactive = the rest.

Take `CCCCCC[C@H](C/C=C\CCCCCCCC(=O)OC)OC(C)=O`: the growth inhibition was -6% (inactive) in assay [1] (setting [7]); 27% (inactive) in assay [1] (setting [8]); -0.2% (inactive) and -4.1% (inactive) in assay [1] (at 50.0 µM); -4% (inactive) in assay [2] (setting [7]); 69% (inactive) in assay [2] (setting [8]); 2.25% (inactive) and -0.75% (inactive) in assay [2] (at 50.0 µM). Besides, the growth inhibition in assay [3] (setting [7]) was -6% (inactive); in assay [3] (setting [8]), 42% (inactive); in assay [3] (at 50.0 µM), 29.2% (inactive) and -40.8% (inactive); in assay [4] (setting [7]), -1% (inactive); in assay [4] (setting [8]), -4% (inactive); in assay [4] (at 50.0 µM), 73.5% (active) and 54.6% (inactive). The growth inhibition in assay [5] (setting [7]) is -6% (inactive); in assay [5] (setting [8]), 92% (active); in assay [5] (at 50.0 µM), 3.65% (inactive) and -26.2% (inactive); in assay [6] (setting [7]), -3% (inactive); in assay [6] (setting [8]), 21% (inactive); in assay [6] (at 50.0 µM) it was 9.45% (inactive) and -22.9% (inactive).
With `COC(=O)[C@]1(C)CCC[C@]2(C)c3ccc(C(C)C)cc3CC[C@@H]12`, the growth inhibition in assay [1] (setting [7]) is 0% (inactive); in assay [1] (setting [8]) it was 40% (inactive); in assay [1] (at 50.0 µM), -12.8% (inactive) and 98.4% (active); in assay [2] (setting [7]), 6% (inactive); in assay [2] (setting [8]), 97% (active); in assay [2] (at 50.0 µM), 3.05% (inactive) and 99.1% (active). Moreover, the growth inhibition is -8% (inactive) in assay [3] (setting [7]); 74% (active) in assay [3] (setting [8]); 13.8% (inactive) and 99% (active) in assay [3] (at 50.0 µM); 0% (inactive) in assay [4] (setting [7]); 41% (inactive) in assay [4] (setting [8]); -19.3% (inactive) and 99% (active) in assay [4] (at 50.0 µM). Besides, the growth inhibition in assay [5] (setting [7]) is 1% (inactive); in assay [5] (setting [8]) it was 43% (inactive); in assay [5] (at 50.0 µM), -31.1% (inactive) and 99.2% (active); in assay [6] (setting [7]) it was -1% (inactive); in assay [6] (setting [8]) it was 66% (inactive); in assay [6] (at 50.0 µM), 10.1% (inactive) and 99% (active).
For `CSC1SCC2C(=O)N(C)C(C(C)C)C(=O)OCC(NC(=O)c3cnc4ccccc4n3)C(=O)NC(C)C(=O)N(C)C1C(=O)N(C)C(C(C)C)C(=O)OCC(NC(=O)c1cnc3ccccc3n1)C(=O)NC(C)C(=O)N2C` (stereo not drawn), the growth inhibition in assay [1] (setting [7]) was 8% (inactive) and 97% (active); in assay [1] (setting [8]), 98% (active) and 97% (active); in assay [1] (at 50.0 µM), 98.8% (active) and 91.2% (active); in assay [2] (setting [7]), 4% (inactive) and 99% (active); in assay [2] (setting [8]) it was 98% (active); in assay [2] (at 50.0 µM), 99.5% (active) and 91.7% (active). Besides, the growth inhibition was 2% (inactive) and 98% (active) in assay [3] (setting [7]); 98% (active) in assay [3] (setting [8]); 98.8% (active) and 93% (active) in assay [3] (at 50.0 µM); 8% (inactive) and 94% (active) in assay [4] (setting [7]); 98% (active) and 96% (active) in assay [4] (setting [8]); 98.2% (active) and 90.2% (active) in assay [4] (at 50.0 µM). For the same compound, the growth inhibition is 7% (inactive) and 96% (active) in assay [5] (setting [7]); 98% (active) and 97% (active) in assay [5] (setting [8]); 98.7% (active) and 90.3% (active) in assay [5] (at 50.0 µM); 6% (inactive) and 98% (active) in assay [6] (setting [7]); 98% (active) and 97% (active) in assay [6] (setting [8]); 99% (active) and 90.2% (active) in assay [6] (at 50.0 µM).
As for `CC(=O)OCC(OC(C)=O)C(OC(C)=O)C(OC(C)=O)C(OC(C)=O)C(/C=N/Nc1ccccc1)=N/Nc1ccccc1` (stereo not drawn), the growth inhibition was 21% (inactive) and -14% (inactive) in assay [1] (setting [7]); 90% (active) and 4% (inactive) in assay [1] (setting [8]); 94.8% (active) and 57.6% (inactive) in assay [1] (at 50.0 µM); 4% (inactive) and 1% (inactive) in assay [2] (setting [7]); 68% (inactive) and -7% (inactive) in assay [2] (setting [8]); 48.1% (inactive) and 4.7% (inactive) in assay [2] (at 50.0 µM). The growth inhibition in assay [3] (setting [7]) was -12% (inactive) and -18% (inactive); in assay [3] (setting [8]), 50% (inactive) and 9% (inactive); in assay [3] (at 50.0 µM), 47.8% (inactive) and 6.1% (inactive); in assay [4] (setting [7]) it was 23% (inactive) and 0% (inactive); in assay [4] (setting [8]), 86% (active) and 1% (inactive); in assay [4] (at 50.0 µM), 44.4% (inactive) and 29.6% (inactive). For the same compound, the growth inhibition was 7% (inactive) and -3% (inactive) in assay [5] (setting [7]); 87% (active) and -12% (inactive) in assay [5] (setting [8]); 86.3% (active) and 18.7% (inactive) in assay [5] (at 50.0 µM); 26% (inactive) and -3% (inactive) in assay [6] (setting [7]); 93% (active) and -1% (inactive) in assay [6] (setting [8]); 95.2% (active) and 40.5% (inactive) in assay [6] (at 50.0 µM).
Consider `Nc1c(C(=O)O)ccc(C(=O)O)c1C(=O)O`, for which the growth inhibition in assay [1] (setting [7]) is -131% (inactive); in assay [1] (setting [8]), -173% (inactive); in assay [1] (at 50.0 µM), -5.95% (inactive) and 2.45% (inactive); in assay [2] (setting [7]), -50% (inactive); in assay [2] (setting [8]), -53% (inactive); in assay [2] (at 50.0 µM), 14.1% (inactive) and -1% (inactive). Further, the growth inhibition in assay [3] (setting [7]) is -54% (inactive); in assay [3] (setting [8]) it was -67% (inactive); in assay [3] (at 50.0 µM), 25% (inactive) and 3.8% (inactive); in assay [4] (setting [7]) it was -56% (inactive); in assay [4] (setting [8]) it was -60% (inactive); in assay [4] (at 50.0 µM) it was 3.75% (inactive) and -23.4% (inactive). Also, the growth inhibition was -65% (inactive) in assay [5] (setting [7]); -79% (inactive) in assay [5] (setting [8]); -2.6% (inactive) and -5.8% (inactive) in assay [5] (at 50.0 µM); -113% (inactive) in assay [6] (setting [7]); -123% (inactive) in assay [6] (setting [8]); 33.5% (inactive) and -12.9% (inactive) in assay [6] (at 50.0 µM).
As to `Cc1nc2c(ccc3[nH]c4ccccc4c32)s1`, the growth inhibition in assay [1] (setting [7]) is 7% (inactive); in assay [1] (setting [8]) it was 99% (active); in assay [1] (at 50.0 µM), 90.8% (active); in assay [2] (setting [7]), 9% (inactive); in assay [2] (setting [8]), 99% (active); in assay [2] (at 50.0 µM) it was 92.5% (active). Also, the growth inhibition in assay [3] (setting [7]) is 16% (inactive); in assay [3] (setting [8]) it was 99% (active); in assay [3] (at 50.0 µM) it was 91% (active); in assay [4] (setting [7]), -16% (inactive); in assay [4] (setting [8]), 99% (active); in assay [4] (at 50.0 µM), 91% (active). Besides, the growth inhibition in assay [5] (setting [7]) is 8% (inactive); in assay [5] (setting [8]), 99% (active); in assay [5] (at 50.0 µM), 91.8% (active); in assay [6] (setting [7]) it was 10% (inactive); in assay [6] (setting [8]), 99% (active); in assay [6] (at 50.0 µM) it was 89.9% (active).
